In PubChem BioAssay AID1851 (National Center for Advancing Translational Sciences (NCATS), 2009):
Several values for one entry are separate records, joined by “and”; a condition that tells them apart may be missing. Equal values may be shown once. The whole screen tested about 16,000 compounds, of which about 4,000 (25%) were called active. Another 26% or so got no clear call; they are omitted. The call rests on the fitted dose curve; in most records, active means well fitted curve in the direction sought with a large enough effect; inconclusive means small, poorly fitted or top-dose-only effect, or effect the other way; inactive means no such curve, though single readings can be large or run the other way. Not all results are given here. A structure can be active in one record and inactive in another.
On the % scale 0 is the no-effect control and ±100 the full control effect.

Each compound was assayed against Cytochrome P450 2C9 (Homo sapiens) (UniProt P11712) (assay: Cytochrome panel assay with activity outcomes). Details: recombinant CYP, pro-luciferin dealkylation, luminescence, p450-cyp2c9; series mostly up to 57.1 µM.
Sequence of Cytochrome P450 2C9 (Homo sapiens) (P11712 whole entry, looked up): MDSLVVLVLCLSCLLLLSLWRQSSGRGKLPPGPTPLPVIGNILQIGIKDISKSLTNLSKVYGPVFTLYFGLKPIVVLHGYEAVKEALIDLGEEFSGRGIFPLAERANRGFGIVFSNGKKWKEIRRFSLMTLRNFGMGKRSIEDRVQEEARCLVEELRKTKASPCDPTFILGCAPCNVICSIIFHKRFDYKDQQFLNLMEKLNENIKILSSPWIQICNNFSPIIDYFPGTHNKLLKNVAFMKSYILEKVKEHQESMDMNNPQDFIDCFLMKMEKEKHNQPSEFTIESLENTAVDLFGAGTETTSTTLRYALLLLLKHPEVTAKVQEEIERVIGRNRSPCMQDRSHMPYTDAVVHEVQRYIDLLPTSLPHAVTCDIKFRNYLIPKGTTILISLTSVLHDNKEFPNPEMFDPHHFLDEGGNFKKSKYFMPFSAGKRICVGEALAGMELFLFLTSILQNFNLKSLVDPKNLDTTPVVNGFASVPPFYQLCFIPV
`CC[C@H](C(=O)[C@H](C)[C@H](O)[C@H](C)CCc1ccc(C)c(O)c1C(=O)O)[C@H]1O[C@](CC)([C@@H]2CC[C@@](O)(CC)[C@H](C)O2)C[C@H]1C` was tested, and the activity, negative = inhibition was “inactive”.
`N[C@H](Cc1ccc2oc3cc(=O)c4ccccc4c-3nc2c1)C(=O)O` was tested, and the activity, negative = inhibition was -13.7% [at 11.4 µM] (inactive).
In the case of `c1cc(CN2CCC3(CCNCC3)CC2)ccn1`, the activity, negative = inhibition was “inactive”.
With `Cc1ccc(S(=O)(=O)NCC2CCC(C(=O)N3CCC4(CC3)OCCO4)CC2)cc1` (stereo unspecified) the activity, negative = inhibition was “inactive”.
In the case of `O=C(O)[C@@H]1[C@H](C(=O)O)[C@]2(Cl)C(Cl)=C(Cl)[C@@]1(Cl)C2(Cl)Cl`, the activity, negative = inhibition was -24.4% [at 11.4 µM] (inactive).
In the case of `C[C@H]1CC[C@@]2(NC1)O[C@@H]1C[C@@H]3[C@@H]4CC=C5C[C@@H](O)CC[C@]5(C)[C@@H]4CC[C@]3(C)[C@H]1[C@@H]2C`, the activity, negative = inhibition was -1.5% [at 11.4 µM] (inactive).
For `CC[N@+]1(C)CCC[C@@H](OC(=O)C(O)(c2ccccc2)c2ccccc2)C1`, the activity, negative = inhibition was “inactive”.
With `COC(=O)[C@@H]1[C@@H]2C[C@H]3c4[nH]c5cc(OC)ccc5c4CCN3C[C@@H]2C[C@H](OC(=O)/C=C\c2cc(OC)c(OC)c(OC)c2)[C@H]1OC` the activity, negative = inhibition was “inactive”.
In the case of `CC(C)c1nccn1Cc1ccc(Cl)cc1Cl`, the activity, negative = inhibition was -23.6% [at 11.4 µM] (inactive).
For `C[C@@]12CC[C@H]3[C@@H](CC[C@@H]4C[C@H]5S[C@H]5C[C@]43C)[C@H]1CC[C@H]2O`, the AC50 was 0.00501 µM (active).
In the case of `C[C@H](N)Cc1c[nH]c2ccc(OCc3cccs3)cc12`, the activity, negative = inhibition was “inactive”.
In the case of `c1ccc(C2CC2)c(OCC2=NCCN2)c1`, the activity, negative = inhibition was “inactive”.
In the case of `N[C@H](Cc1c[nH]c2ccccc12)P(=O)(O)O`, the activity, negative = inhibition was 5.69% [at 11.4 µM] (inactive).
With `CN1CC[C@@]2(CCCN(C(=O)c3ccncc3)C2)C1` the activity, negative = inhibition was “inactive”.
With `Cc1ccc(C2(c3ccc(C)c(O)c3C)CCN(C)CC2)c(C)c1O` the activity, negative = inhibition was 7.08% [at 11.4 µM] (inactive).
In the case of `COC(=O)N1CCC2(CCN(CC(C)C)CC2)CC1`, the activity, negative = inhibition was “inactive”.
For `O=C(Nc1cccc(F)c1)N1CC2(CCNCC2)C1`, the activity, negative = inhibition was “inactive”.
In the case of `NC(N)=Nc1ccc2[nH]c3c(c2c1)C[C@]1(O)[C@@H]2Cc4ccc(O)c5c4[C@]1(CCN2CC1CC1)[C@H]3O5`, the activity, negative = inhibition was “inactive”.
With `CN1CCc2cc3c(cc2[C@@H]1[C@@H]1OC(=O)c2c1ccc1c2OCO1)OCO3` the activity, negative = inhibition was “inactive”.
In the case of `COc1ccc2c(c1)C13CCCC[C@@H]1C(C2)N(C)CC3` (stereo partly specified), the activity, negative = inhibition was “inactive”.
In the case of `CC(C)n1cnc2c(C(=O)N[C@H]3CN4CCC3CC4)cc(Cl)cc21`, the AC50 was 0.398 µM (active).
For `CC(C)(C)CC(=O)NC(=S)Nc1ccccc1C(F)(F)F`, the AC50 was 2.51 µM (active).
For `N#CCCN`, the activity, negative = inhibition was “inactive”.
In the case of `CCCN(CCC)[C@H]1CCc2c(F)ccc(O)c2C1`, the activity, negative = inhibition was “inactive”.
`O=C(C1CC(=O)N(C2CCCC2)C1)N1CCC2(CC1)OCCO2` (stereo unspecified) was tested, and the activity, negative = inhibition was “inactive”.
With `O=[N+]([O-])c1ccc(S(=O)(=O)Cc2ccccc2)c([N+](=O)[O-])c1` the AC50 was 3.16 µM (active).
In the case of `CC[C@]1(c2cccc(O)c2)CCCCN(C)C1`, the activity, negative = inhibition was “inactive”.
In the case of `CC(C)c1ccc(C(c2c(O)c3ccccc3oc2=O)c2c(O)c3ccccc3oc2=O)cc1`, the AC50 was 3.16 µM (active).
For `C[C@@]12CCC(=O)C=C1C=C[C@H]1[C@H]3CC[C@](O)(CCC(=O)O)[C@]3(C)CC[C@@H]12`, the activity, negative = inhibition was “inactive”.
`O=c1[nH]cnc2[nH]cc(CN3CCCCC3)c12` was tested, and the activity, negative = inhibition was -6.24% [at 11.4 µM] (inactive).
`Cn1cccc1CNCCc1ccccc1` was tested, and the activity, negative = inhibition was “inactive”.
In the case of `C[C@H]1CC[C@@]2(NC1)O[C@@H]1C[C@H]3[C@@H]4CC[C@@H]5C[C@@H](O)CC[C@@]5(C)[C@@H]4CC[C@]3(C)[C@@H]1[C@@H]2C`, the activity, negative = inhibition was “inactive”.
With `COc1cc2c(c(OC)c1OC)-c1ccc(O)c(=O)cc1[C@H](N)CC2` the activity, negative = inhibition was “inactive”.
`C[C@H]1[C@H](NC(=O)/C(=N/OC(C)(C)C(=O)O)c2csc(N)n2)C(=O)N1S(=O)(=O)O` (stereo in doubt) was tested, and the activity, negative = inhibition was “inactive”.
For `O=C(O)C[O][Sb][O]CC(=O)O`, the activity, negative = inhibition was 3.17% [at 11.4 µM] (inactive).
With `c1ccc([C@H]2CNCc3ccccc32)cc1` the activity, negative = inhibition was “inactive”.
`NCC#Cc1ccccc1` was tested, and the AC50 was 10 µM (active).
In the case of `NNC(=O)c1ccc(O)cc1`, the activity, negative = inhibition was “inactive”.
`O=[N+]([O-])c1cc([As](=O)(O)O)ccc1O` was tested, and the activity, negative = inhibition was -8.02% [at 25.6 µM] (inactive).
`C/C=C1\C[C@H](C)[C@@](O)(CO)C(=O)OCC2=CCN3CC[C@@H](OC1=O)[C@@H]23` was tested, and the activity, negative = inhibition was “inactive”.
`C[C@@]12CC[C@H](O)C[C@@H]1CC[C@H]1[C@@H]2C[C@@H](O)[C@]2(C)[C@@H](C3=CC(=O)OC3)CC[C@]12O` was tested, and the activity, negative = inhibition was “inactive”.
For `O=C(c1ccco1)N1CCC[C@@]2(CCN(Cc3ccncc3)C2)C1`, the AC50 was 3.16 µM (active).
For `O=C(O)C(=O)Cc1ccc2c(c1)OCO2`, the activity, negative = inhibition was 25.4% [at 11.4 µM] (inactive).
For `O=P(Nc1ccccc1)(Nc1ccccc1)Oc1cccc(Cl)c1`, the AC50 was 12.6 µM (active).
With `C[N+]12CCC(CC1)[C@@H](OC(=O)C(O)(c1ccccc1)c1ccccc1)C2` the activity, negative = inhibition was -16.5% [at 25.6 µM] (inactive).
In the case of `C=CCO[C@@H](Cn1ccnc1)c1ccc(Cl)cc1Cl`, the AC50 was 0.1 µM (active).
For `C[C@]12CC[C@@H]3C(=CCc4cc(O)ccc43)[C@@H]1CCC2=O`, the activity, negative = inhibition was “inactive”.
For `S=C=Nc1cccc(C2(N3CCCCC3)CCCCC2)c1`, the activity, negative = inhibition was “inactive”.
In the case of `CCC(CC)C(=O)NC1CCSC1=O` (stereo unspecified), the activity, negative = inhibition was “inactive”.
With `COc1cc2c(cc1OC)[C@@H]1C(=O)c3ccc4c(c3O[C@@H]1CO2)C=CC(C)(C)O4` the activity, negative = inhibition was “inactive”.
In the case of `O=C(COc1ccc2ccccc2c1)N1CCN(CC2CC3C=CC2C3)CC1` (stereo unspecified), the AC50 was 17.8 µM (active).
`CC(C)CN1CCC2(CC1)CCN(S(C)(=O)=O)CC2` was tested, and the activity, negative = inhibition was “inactive”.
With `CCOC(=O)[C@@H]1[C@@H]2c3ccccc3-c3ccccc3[C@H]2C[C@H]1O` the activity, negative = inhibition was 29.6% [at 11.4 µM] (inactive).
For `CC1=NN=C(c2ccc(N)cc2)c2cc3c(cc2C1)OCO3`, the AC50 was “inactive and 1.26 µM (active)”.
In the case of `CC1=C(C)[N+](=O)C2(O)CCCCC2(C)N1[O-]` (stereo unspecified), the activity, negative = inhibition was “inactive”.
`NS(=O)(=O)c1cc([C@@]2(O)NC(=O)c3ccccc32)ccc1Cl` was tested, and the activity, negative = inhibition was “inactive”.
For `CC(C)(C)c1cc(C=C(C#N)C#N)cc(C(C)(C)C)c1O`, the AC50 was 0.0316 µM (active).
`CC1(C)[C@@H]2CC[C@]1(C)CN(CCC[N+](C)(C)C)C2` was tested, and the activity, negative = inhibition was 1.62% [at 11.4 µM] (inactive).
With `CC1=CC(=O)C2=C(C)C[C@@H](O)[C@@H]3[C@@H](OC(=O)[C@H]3C)[C@H]12` the activity, negative = inhibition was “inactive”.
In the case of `CN(C)C(=O)Oc1cc(OC(=O)N(C)C)cc([C@@H](O)CNC(C)(C)C)c1`, the activity, negative = inhibition was “inactive”.
`C=CCN1C(=O)NC(=O)/C(=C/c2cccn2C)C1=O` was tested, and the activity, negative = inhibition was “inactive”.
In the case of `C[C@H]1CN(C2CCC(C#N)(c3ccc(F)cc3)CC2)CC[C@@]1(C(=O)O)c1ccccc1` (stereo partly specified), the activity, negative = inhibition was “inactive”.
`CCCCc1nc2ccccc2c(=O)n1-c1ccc(Cl)cc1[N+](=O)[O-]` was tested, and the activity, negative = inhibition was “inactive”.
`Ic1cncc(OC[C@@H]2CCN2)c1` was tested, and the AC50 was 31.6 µM (active).
In the case of `O=C(c1csnn1)N1CCC2(CC1)CN(Cc1ccncc1)C2`, the AC50 was 10 µM (active).
With `CCOC(=O)Cn1cc(C(=O)c2ccccc2F)c2ccccc21` the AC50 was 7.08 µM (active).
With `C[C@@H]1O[C@@H](O[C@H]2C[C@@H](O)[C@]3(CO)[C@@H]4[C@@H](O)C[C@]5(C)[C@H]([C@@H]6COC(=O)C6)CC[C@@]5(O)[C@H]4CC[C@@]3(O)C2)[C@H](O)[C@H](O)[C@@H]1O` the activity, negative = inhibition was “inactive”.
With `C=C1C/C(=C\C)C(=O)O[C@@H]2CCN3CC=C(COC(=O)[C@@]1(C)O)[C@H]23` the activity, negative = inhibition was “inactive”.
`Cc1ccc(S(=O)(=O)N[C@@H](CCCCN)C(=O)CCl)cc1` was tested, and the activity, negative = inhibition was “inactive”.
For `O=C(O)[C@@H]1C[C@H]1[C@@H](NP(=O)(c1ccccc1)c1ccccc1)c1ccccc1`, the activity, negative = inhibition was “inactive”.
For `CN1C(=O)CCS(=O)(=O)[C@@H]1c1ccc(Cl)cc1`, the activity, negative = inhibition was “inactive”.
For `NC(N)=NCCC[C@H](N)C(=O)O`, the activity, negative = inhibition was “inactive”.
`Cc1ccc(N(C)C(=O)Oc2cccc3ccc(C)nc23)cc1` was tested, and the AC50 was 11.2 µM (active).
For `O=C(Nc1cccc(C(F)(F)F)c1)c1cccn(Cc2ccc3c(c2)OC(F)(F)O3)c1=O`, the AC50 was 3.16 µM (active).
`N[C@@H](Cc1ccccc1)P(=O)(O)O` was tested, and the activity, negative = inhibition was -8.88% [at 11.4 µM] (inactive).
`COc1ccccc1N1CCNCC1` was tested, and the activity, negative = inhibition was “inactive”.
In the case of `CCCN1CCC[C@H](c2cccc(O)c2)C1`, the activity, negative = inhibition was “inactive”.
For `c1ccc2c(c1)Sc1ccccc1N2C[C@H]1CN2CCC1CC2`, the activity, negative = inhibition was 8.95% [at 11.4 µM] (inactive).
For `CC(C)NC(=O)N1CCC2(CC1)CCN(C(=O)Oc1ccccc1)CC2`, the activity, negative = inhibition was “inactive”.
With `COc1c2c(cc3c1OCO3)CCN(C)C2` the activity, negative = inhibition was “inactive”.
For `NCCc1ccc(S(=O)(=O)O)cc1[N+](=O)[O-]`, the activity, negative = inhibition was 8.12% [at 11.4 µM] (inactive).
With `CC(C)C[C@H]1C(=O)N2CCC[C@@H]2[C@@]2(O)O[C@](NC(=O)[C@@H]3C=C4c5cccc6[nH]cc(c56)C[C@@H]4N(C)C3)(C(C)C)C(=O)N12` the activity, negative = inhibition was -20.9% [at 25.6 µM] (inactive).
For `NCCCN1CCN(c2ccccc2)CC1`, the activity, negative = inhibition was 3.16% [at 11.4 µM] (inactive).
`C[C@@]12CC[C@@H]3[C@H](CCC4=CC(=O)CC[C@]43C)[C@@H]1CC[C@@H]2C(=O)Cn1cnc2c(=S)nc[nH]c21` was tested, and the activity, negative = inhibition was -11.6% [at 11.4 µM] (inactive).
In the case of `CCCN1CCC[C@H](c2cccc(C#N)c2)C1`, the activity, negative = inhibition was “inactive”.
For `C[C@]12CC[C@H]3c4ccc(O)cc4CC[C@@H]3[C@H]1CC[C@@H]2OP(=O)(O)O`, the activity, negative = inhibition was 12.3% [at 11.4 µM] (inactive).
